According to the supplement of paper PMC10338343:
± gives the standard deviation.

system: MILI (PIWIL2) piRISC loaded with L1MC piRNA (26 nt); assay: pre-steady-state target cleavage rate (min^-1); guide: L1MC piRNA 5'p-UAACUAAAUACUAUGCAAGCUGUAGG; MIWI and MILI are mouse PIWI proteins and EfPiwi is from a freshwater sponge; tags in brackets are library labels; higher = faster piRNA-guided slicing of the target; conditions: auxiliary factor: 500 nM mouse GTSF1
Procedure, shortened: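 In Cleave-'n-Seq, a transcribed, DNA-blocked target RNA library (0.1 nM) was combined with 1 nM active affinity-purified piRISC bearing one synthetic guide, with or without 500 nM GTSF1 partner protein. Reactions ran in HEPES–potassium acetate buffer at 33 °C for 0–8 or 0–960 min. Uncleaved targets were sequenced and normalised to depth and to weakly complementary targets, three trials were pooled, and k3 was capped at 0.0001 min^-1. The pre-steady-state cleavage rate was obtained by fitting a burst-and-steady-state model.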

Row | Sequence | pre-steady-state target cleavage rate
1 | UCCUGGAUGUCGAUGCCUAGUAUUUAGUUA | 0.0127 ± 0.0028
2 | UCCUGGAUGUCGAUGCAUAGUAUUUAGUAA | 0.108 ± 0.015
3 | UCCUGGAUCAGCUUGCAUAGUAUUUACUUA | 0.0636 ± 0.008
4 | UCCUGCUACAGCUUGCAUUGUAUUUACUUA | 0.12 ± 0.025
5 | UCCUGGAUGUCGAUGCAAAGUAUUUAGUUA | 0.00863 ± 0.0026
6 | UCCUGGAUGUCGUAGCAUAGUAUUUAGUUA | 0.0554 ± 0.011
7 | UCCUGGAUGUCCUUGCAUAGUAAUAAGUUA | 0.0367 ± 0.013
8 | UCCUGGAUGUCGAACCCAUAGUAUUUAGUUA | 0.0032 ± 0.0019
9 | UCCUGGAUGUCGUUGCAUAGUAUUUUAGUUA | 0.125 ± 0.02
10 | UCCUGGAACAGCUUGCAAUGUAUUUAGUAA | 0.0829 ± 0.011
11 | UCCUGGAUGUCGAUGCAUAGUAAUUUAGUUA | 0.0247 ± 0.008
12 | UCCUGCUACAGCAUGCAUAGUUUUUAGUUA | 0.114 ± 0.019
13 | UCCUGGAACAGCUUGACAUAGUAUUUAGUUA | 0.213 ± 0.016
14 | UCCUGGUAGAGCUUGCUUAGUAUUUAGUUA | 0.226 ± 0.012
15 | UCCUGGUACAGCUAGCAUAGUUUUUAGUUA | 0.0495 ± 0.011
16 | UCCUGGUACAGCUUGGUAAGUAUUUAGUUA | 0.113 ± 0.018
17 | UCCUGGUACAGCUUGCAUAGUAUUAUAGUUA | 0.299 ± 0.034
18 | UCCUCCUACAGCUUGCAUAGUAUUUAGUAA | 0.246 ± 0.021
19 | UCCUGGAUGUCCUUGGAUAGUAUAUAGUUA | 0.165 ± 0.035
20 | UCCUGGAUGUCCUUGCAAAGUAUAUAGUUA | 0.0544 ± 0.014
21 | UCCUGGAUGUCCUUGCAUAGUAUUGUAGUUA | 0.102 ± 0.023
22 | UCCUGGAUGUCGUUGCAAAGUAUAUAGUUA | 0.0166 ± 0.0054
23 | UCCUGCUACAGCUUGCAAUCUAUUUAGUUA | 0.0303 ± 0.0068
24 | UCCUGGAUGUGCUUGCAAAGUAUUUACUUA | 0.0114 ± 0.0052
